# Data: the supplement of paper PMC4962491
# ± gives the standard deviation of the averaged measurements.
# Test system: FaDu
# Assay: mitochondrial oxygen consumption rate normalised to cell number, Z score vs plate DMSO wells; higher = higher oxygen consumption (negative = OCR reduction)
# Details: treatment time 24 h, assay medium: 5 mM glucose, 5 mM pyruvate, 4 mM glutamine
# Procedure: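 Secondary screen: FaDu cells were incubated 24 h with the top 130 primary hits at 0.08, 0.4, 2 or 10 uM. Mitochondrial-specific OCR (basal minus antimycin A) was measured on a Seahorse XF96 in medium with 5 mM glucose, 5 mM pyruvate and 4 mM glutamine and normalised to Hoechst cell number. OCR score = (OCR - mean of plate DMSO wells) / SD of plate DMSO wells. Three repeats.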
# 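Note: compound exposure in DMEM (4 mM L-glutamine, 5 mM glucose), antimycin A injected at 2 µM after the basal reading and its residual OCR subtracted from basal.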
SMILES,mitochondrial oxygen consumption rate normalised (0.08 µM),mitochondrial oxygen consumption rate normalised (0.4 µM),mitochondrial oxygen consumption rate normalised (2 µM),mitochondrial oxygen consumption rate normalised (10 µM)
CN(C)c1ccc(C(=C2C=CC(=[N+](C)C)C=C2)c2ccc(N(C)C)cc2)cc1,-0.504 ± 1.3,-6.33 ± 1.1,-13.3 ± 0.17,–
Cc1c2oc3c(C)ccc(C(=O)N[C@@H]4C(=O)N[C@H](C(C)C)C(=O)N5CCC[C@H]5C(=O)N(C)CC(=O)N(C)[C@@H](C(C)C)C(=O)O[C@@H]4C)c3nc-2c(C(=O)N[C@@H]2C(=O)N[C@H](C(C)C)C(=O)N3CCC[C@H]3C(=O)N(C)CC(=O)N(C)[C@@H](C(C)C)C(=O)O[C@@H]2C)c(N)c1=O,-3.2 ± 1.3,-7.48 ± 0.36,-9.57 ± 0.5,–
Cc1cc(CC(C)CC(C)(C)C)n(O)c(=O)c1 (stereo unspecified),0.0907 ± 1.2,0.402 ± 0.1,-4.87 ± 1.5,–
CC(C(O)c1ccc(O)cc1)N1CCC(Cc2ccccc2)CC1 (stereo unspecified),0.382 ± 1.5,0.565 ± 0.59,-0.938 ± 1.3,0.802 ± 0.91
CCOc1ccc2nc3cc(N)ccc3c(N)c2c1,-0.404 ± 1.3,0.17 ± 0.56,-3.32 ± 0.28,-6.87 ± 0.83
CCCCCC(=O)O[C@]1(C(C)=O)CC[C@H]2[C@@H]3CCC4=CC(=O)CC[C@]4(C)[C@H]3CC[C@@]21C,0.448 ± 1.4,0.998 ± 0.5,0.00301 ± 1.9,-3.48 ± 1.8
COc1ccc2c(c1)c(CC(=O)O)c(C)n2C(=O)c1ccc(Cl)cc1,-1.16 ± 1.6,-0.0955 ± 0.33,0.286 ± 1.6,-0.792 ± 1.6
CO[C@H]1C[C@H](O[C@H]2[C@H](C)O[C@@H](O[C@@H]3/C(C)=C/C[C@@H]4C[C@@H](C[C@]5(C=C[C@H](C)[C@@H](C6CCCCC6)O5)O4)OC(=O)[C@@H]4C=C(C)[C@@H](O)[C@H]5OC/C(=C\C=C\[C@@H]3C)[C@]54O)C[C@@H]2OC)O[C@@H](C)[C@@H]1O,0.113 ± 1.2,1.33 ± 0.39,-0.504 ± 1.2,-2.82 ± 1.1
O=C(Nc1ccc([N+](=O)[O-])cc1Cl)c1cc(Cl)ccc1O,-1.26 ± 1.4,-0.286 ± 0.41,0.259 ± 0.76,-12.5 ± 0.17
CCN(CC)CCOC(=O)C(c1ccccc1)C1CCCCC1 (stereo unspecified),0.349 ± 1.2,1.06 ± 1,1.23 ± 0.9,1.37 ± 1.6
CCCCCCCCCCCCCCCC[N+](C)(C)CCN(Cc1ccc(OC)cc1)c1ncccn1,0.201 ± 1.1,1.55 ± 0.82,0.248 ± 1.4,-5.99 ± 0.8
